This note sets out measurements from PubChem BioAssay.

Molecules are shown by their SMILES.

The target in this test is NADPH oxidase 5 (Homo sapiens) (UniProt Q96PH1). Nature of the test: compounds shifting NOX5 Amplex Red fluorescence – cell-based, HEK293-NOX5, NOX inhibitor project, primary screen (AID 1161). The settings on record: HEK293-NOX5, ionomycin, 45 min, higher = more signal.
NADPH oxidase 5 (Homo sapiens), sequence (Q96PH1 whole entry, looked up): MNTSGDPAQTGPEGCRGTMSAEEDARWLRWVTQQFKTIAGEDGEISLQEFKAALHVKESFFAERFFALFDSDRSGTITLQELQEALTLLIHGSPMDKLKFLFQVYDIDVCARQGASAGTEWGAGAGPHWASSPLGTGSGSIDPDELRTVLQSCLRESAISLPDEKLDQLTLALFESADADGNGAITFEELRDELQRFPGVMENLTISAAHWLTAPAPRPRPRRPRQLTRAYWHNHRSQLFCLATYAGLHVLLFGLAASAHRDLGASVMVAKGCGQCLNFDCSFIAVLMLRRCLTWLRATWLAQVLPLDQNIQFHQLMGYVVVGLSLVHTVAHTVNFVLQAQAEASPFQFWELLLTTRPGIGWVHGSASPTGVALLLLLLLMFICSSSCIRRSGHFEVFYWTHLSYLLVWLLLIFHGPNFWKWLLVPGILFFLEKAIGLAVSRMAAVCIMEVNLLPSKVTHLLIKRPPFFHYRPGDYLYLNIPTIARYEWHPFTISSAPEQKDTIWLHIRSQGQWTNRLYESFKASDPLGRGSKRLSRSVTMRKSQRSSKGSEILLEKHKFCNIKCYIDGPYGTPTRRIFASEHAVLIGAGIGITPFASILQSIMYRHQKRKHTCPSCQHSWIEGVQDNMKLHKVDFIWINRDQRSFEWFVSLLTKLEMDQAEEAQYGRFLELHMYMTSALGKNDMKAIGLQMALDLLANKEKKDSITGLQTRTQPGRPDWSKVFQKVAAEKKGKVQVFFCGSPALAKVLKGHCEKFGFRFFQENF
Take `CO[C@H]1COC(=O)[C@H](C)COC(=O)[C@H](C)NC(=O)CC=C[C@H]1C`: the z-score was -0.42.

Take `COC(=O)[C@H](C)NC(=O)CCC1CC(OC(=O)NCc2ccc3c(c2)OCO3)CC2(CCCC(COC(=O)NCCCN3CCCC3=O)O2)O1` (stereo partly specified): the z-score was -1.74.

Regarding `COc1ccc(COC(=O)NN=C2C[C@@H](O)[C@@H](O)[C@@H]3[C@@H]4C(=O)N(C[C@@H]5CCCO5)C(=O)[C@@H]4CC[C@@H]23)cc1`, the z-score is -0.0772.

`COc1ccc(COC(=O)NN=C2C[C@@H](O)[C@@H](O)[C@@H]3[C@@H]4C(=O)N(C(C)(C)C)C(=O)[C@@H]4CC[C@@H]23)cc1`: the z-score came out at 0.315.

Consider `CCOC(=O)[C@H](CC(C)C)NC(=O)CCC1CC(OC(=O)NCc2ccc3c(c2)OCO3)CC2(CCCC(COC(=O)NCc3ccccc3)O2)O1` (stereo partly specified), for which the z-score amounted to 0.202.

For `CC(C)[C@H](NC(=O)OC(C)(C)C)[C@@H](O)CC(=O)C(C)(C)C`, the z-score turned out to be 0.195.
